Screening results: PubChem, National Center for Advancing Translational Sciences (NCATS)
Tau ThT inhib: qHTS for Inhibitors of Tau Fibril Formation, Thioflavin T Binding. AID 1460, 2008. Microtubule-associated protein tau (Homo sapiens), P10636. Potency, µM (top dose mostly 57.4 µM), inactives show at the top dose activity, negative = inhibition, hits mostly inhibitors. 270,000 compounds, 2.1% hits. recombinant tau K18 P301L, heparin-induced fibrillization, ThT fluorescence; note: nearly all actives have a fitted effect of over 55% in size
Target sequence (P10636 561-689 P618L limits assumed): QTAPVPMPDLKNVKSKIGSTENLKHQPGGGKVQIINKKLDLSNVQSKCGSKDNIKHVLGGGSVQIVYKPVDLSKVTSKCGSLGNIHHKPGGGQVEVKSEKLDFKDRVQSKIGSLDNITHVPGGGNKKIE
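Heparin-induced (20 uM) aggregation of recombinant human K18 P301L tau, 15 uM unlabeled with 0.24 uM labeled, pH 7 acetate buffer, 6 hr at 37 C with compound. Fibrils quantified by 30 uM ThT fluorescence after 1 hr ambient incubation.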
Tau fluor cs: Counterscreen qHTS for Inhibitors of Tau Fibril Formation, Fluorescence Polarization; 280,000 compounds, 0.93% hits; tau K18 P301L Alexa594 fluorescence, heparin fibrillization; Potency, µM (doses to about 57.7 µM), for inactives: at the highest dose activity change, negative = decrease; note: nearly all actives have a fitted effect of over 55% in size
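Human tau K18 P301L (15 uM unlabeled, 0.24 uM Alexa 594-labeled) in 100 mM sodium acetate pH 7 with 20 uM heparin, 6 hr at 37 C. ThT 30 uM added, 1 hr ambient; Alexa 594 FP and total fluorescence read at 555/632 nm.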
NPSR antagonist: qHTS Assay for Antagonists of the Neuropeptide S Receptor: cAMP Signal Transduction; 220,000 compounds, 1% hits; Potency, µM (doses to about 38.3 µM), without a hit: top-dose activity change, negative = inhibition, most hits filed as inhibitors; CHO-NPSR cells, cAMP TR-FRET, antagonist mode; note: nearly all actives have a fitted effect of over 50% in size
Target sequence (Q6W5P4 whole entry, looked up): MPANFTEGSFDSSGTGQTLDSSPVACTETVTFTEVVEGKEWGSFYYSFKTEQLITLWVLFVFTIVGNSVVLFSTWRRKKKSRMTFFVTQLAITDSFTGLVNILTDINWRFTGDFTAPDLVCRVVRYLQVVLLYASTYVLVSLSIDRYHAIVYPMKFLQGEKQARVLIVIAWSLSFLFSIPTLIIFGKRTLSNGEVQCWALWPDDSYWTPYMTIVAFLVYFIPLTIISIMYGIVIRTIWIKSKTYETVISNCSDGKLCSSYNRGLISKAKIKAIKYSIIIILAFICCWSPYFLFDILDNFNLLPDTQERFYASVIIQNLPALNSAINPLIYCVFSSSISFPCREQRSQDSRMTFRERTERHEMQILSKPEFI
Tau fibril FP: qHTS for Inhibitors of Tau Fibril Formation, Fluorescence Polarization; K18 P301L tau heparin fibrillization, Alexa594 FP, 6 h; Potency, µM (series often up to 57.7 µM), inactives show top-dose activity, negative = inhibition, most hits filed as inhibitors; 280,000 compounds, 0.39% hits; AID 1468, 2008; note: nearly all actives have a fitted effect of over 55% in size
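Steps: dispense K18 P301L tau (15 uM plus 0.24 uM Alexa 594 tracer, final) in pH 7 sodium acetate; add compound; add heparin (20 uM final); incubate 6 hr, 37 C; add ThT (30 uM final); after 1 hr ambient, read FP.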
ALDH1A1 inh: qHTS Assay for Inhibitors of Aldehyde Dehydrogenase 1 (ALDH1A1); AID 1030, 2008; Purified ALDH1A1, NADH fluorescence, propionaldehyde substrate; 220,000 compounds, 7.3% hits; Aldehyde dehydrogenase 1A1 (Homo sapiens), P00352; Potency, µM (top dose mostly 75.3 µM), for the others: at the top dose activity, negative = inhibition, actives largely listed as inhibitors; active = well fitted inhibition curve with a large enough effect, not every such curve was filed as active; inconclusive = small, poorly fitted or top-dose-only effect, or another doubt; inactive = no such curve, though single readings can be large or run the other way;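 note: plate controls were no enzyme wells and a reference inhibitor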
HPGD block: qHTS Assay for Inhibitors of HPGD (15-Hydroxyprostaglandin Dehydrogenase). 15-hydroxyprostaglandin dehydrogenase [NAD(+)] (Homo sapiens), P15428. purified HPGD, NADH fluorescence kinetic, PGE2 substrate. Potency, µM, inactives show top-dose activity change, negative = inhibition, hits mostly inhibitors. 150,000 compounds, 4.3% hits. AID 894, 2007; active = well fitted inhibition curve with a large enough effect, not every such curve was filed as active; inconclusive = small, poorly fitted or top-dose-only effect, or another doubt; inactive = no such curve, though single readings can be large or run the other way
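20 nM HPGD preincubated 15 min at room temperature with compound in 50 mM Tris-HCl pH 8, 0.01% Tween 20. Started with 1 mM NAD+ and 30 uM prostaglandin E2; NADH fluorescence (360/450 nm) read 5 times over 30-s intervals, last minus first.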
* marks the source's active call; other numbers are inactive results; u = inconclusive; x = not tested or not shown; [ ] = dose if it differs, or a comment. Rows were chosen to be rich in hits. Some 9.5% of all compounds tested hit in one or more screens of this group. Unless noted, calls come from the whole dose curve; as a rule, active = well fitted curve in the direction sought with a large enough effect; inconclusive = small, poorly fitted or top-dose-only effect, or another doubt; inactive = no such curve, though single readings can be large; an effect the other way counts as inactive or inconclusive. Unless noted, % is set by controls: 0 for no effect and ±100 for the full control effect; potency is the fitted concentration of half-maximal effect.

SMILES	Tau ThT inhib	Tau fluor cs	NPSR antagonist	Tau fibril FP	ALDH1A1 inh	HPGD block
Cc1cccc(N(C(=O)c2snc(C(N)=O)c2N)C(C)C(=O)NCC2CCCO2)c1 (stereo unspecified)	1%	3%	7%	-5%	u	x
COc1cc(/C=N/NC(=S)Nc2cccc(C(=O)O)c2)ccc1O	u	-6%	5%	7%	u	u
Cc1sc2ncnc(SCc3ccc(C(=O)O)cc3)c2c1C	-6%	1%	-22%	-1%	40µM*	x
Cc1ccc2[nH]c(=O)c(CN(Cc3nnnn3C3CCCC3)C3CCCCC3)cc2c1	-9%	3%	-8%[46.1 µM]	5%	25µM*	-10%
Cc1cc(S(=O)(=O)Nc2cc3c(cc2N2CCOCC2)n(C)c(=O)n3C)ccc1F	-3%	-7%	x	-3%	x	x
O=C(OC1Cc2c(O)cc(O)cc2OC1c1cc(O)c(O)c(O)c1-c1c(C2Oc3cc(O)cc(O)c3CC2O)cc(O)c(O)c1O)c1cc(O)c(O)c(O)c1 (stereo unspecified)	18µM*	13µM*[quencher]	x	u	5%	-29%
CC(=O)c1ccc(NC(=S)N2c3ccccc3CC2C)cc1 (stereo unspecified)	u	-28%	-17%	13%	25µM*	x
COc1ccccc1CNC(=O)c1ccc2c(c1)N(Cc1c(F)cccc1Cl)C(=O)CS2	-8%	-22%	x	-7%	x	x
O=C(C1=C[C@@H]2[C@H]3C(=O)N(c4cccc(Cl)c4)C(=O)[C@H]3[C@@H](C(=O)c3ccc(Cl)cc3)N2C=C1)c1ccccc1	u	-16%	7%	-2%	u	-30%
CCN(CC)CCOC(=O)c1ccc(NC(=O)c2cn(-c3ccccc3)nc2-c2cccs2)cc1	-2%	8.9µM*[quencher]	-35%	11µM*	-3%	x
CC(=O)C1=C(C)NC(SCC(N)=O)=C(C#N)C1c1ccco1 (stereo unspecified)	-15%	-1%	7%	4%	-12%	x
O=C(CN1CCN(C(=O)c2c(F)cccc2F)CC1)Nc1ccccc1F	-5%	0%	-5%[46.1 µM]	-2%	25µM*	-2%
COc1cc(NS(=O)(=O)c2ccc3[nH]c4c(c3c2)CCCC4)cc(OC)c1OC	-13%	u	x	18%	x	x
CCOc1ccccc1NC(=O)CSc1ccc([N+](=O)[O-])cc1	-16%	-28%	-19%	7%	20µM*	x
COC[C@H]1OC=C[C@@H](OC)[C@@H]1OC	-4%	0%	x	2%	-1%	-3%
Cc1ccc(CNC(=O)c2cccc(-n3cnc4cccnc43)c2)cc1	8%	-6%	x	-4%	x	x
Cc1nc2ccccc2n1CC(=O)N1CC(=O)Nc2ccccc21	1%	5%	1%[46.1 µM]	-1%	u	-3%
COc1cc(CCNC(=O)c2ccc3c(c2)c(C)c(C)n3Cc2cccc(C)c2)cc(OC)c1OC	u	-23%	x	4%	x	x
O=C(c1cc(-c2ccco2)on1)N1CCCc2ccccc21	u	-13%	-8%[46.1 µM]	3%	8.9µM*	-22%
Cn1ccnc1Sc1ccc(C(N)=O)cc1[N+](=O)[O-]	2%	-1%	11%	-2%	7%	x
Cc1cnc(C(=O)Nc2nccs2)cn1	-2%	-1%	-10%[46.1 µM]	-10%	u	-18%
O=C(NN1C(=O)/C(=C/C=C/c2ccccc2)SC1=S)c1ccncc1	11µM*	u	-39%	-11%	4.5µM*	x
CC1CCN(c2c(NCC3CCC(C(=O)Nc4ccccn4)CC3)c(=O)c2=O)CC1 (stereo unspecified)	-10%	-10%	-4%	-6%	7%	22µM*
CCOC(=O)c1[nH]c2c(c1Cc1ccccc1)C(=O)CC(c1ccc(C(C)(C)C)cc1)C2 (stereo unspecified)	-8%	-15%	x	u	x	x
Oc1cccc(/C=N/Nc2cc(N3CCCC3)nc(N3CCCC3)n2)c1	u	16µM*[quencher]	-51%	-1%	10%	-8%
